# Data published in paper PMC5540273 (PLoS ONE, 2017).
# What was measured:
# Settings in all cases: concentration: 1 μM, replicates: in singlicate; n = 1
# MLK1 = system: T1, MLK1
# T1 construct: gene MAP3K9
# MLK2 = system: MLK2
# MLK3 = system: MLK3
# MRCKA = system: MRCKA
# MRCKB = system: T2, MRCKB
# T2 construct: gene CDC42BPB
# MST1R = system: MST1R
# MST1 = system: T3, MST1
# T3 construct: gene STK4
# MST2 = system: T4, MST2
# T4 construct: gene STK3
# MST3 = system: T5, MST3
# T5 construct: gene STK24
# MST4 = system: MST4
# 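Note: KINOMEscan kinase panel screen.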
SMILES,%Inh (MLK1),%Inh (MLK2),%Inh (MLK3),%Inh (MRCKA),%Inh (MRCKB),%Inh (MST1R),%Inh (MST1),%Inh (MST2),%Inh (MST3),%Inh (MST4)
CC(=O)Nc1nc2cnc(Nc3cc(NC(=O)c4cccc(C5(C#N)CC5)c4Cl)ccc3C)nc2s1,4%,10%,0%,5%,0%,13%,0%,12%,6%,0%
Nc1ncnc2c1nc(-c1ccccc1)n2-c1ccccc1 [SKF-97293],16%,2%,0%,0%,0%,18%,21%,20%,0%,24%
COc1cccc(-c2ccc3c(NC(=O)C4CC4)n[nH]c3n2)c1 [SB-710903],19%,0%,0%,21%,0%,29%,3%,0%,0%,0%
CN1CCN(Cc2cccc(-c3ccc4c(Nc5ccc(Oc6ccccc6)cc5)ccnc4c3)c2)CC1 [GW578342],4%,5%,4%,0%,0%,35%,12%,0%,3%,0%
CNC(=O)c1ccccc1Nc1nc(Nc2ccc(N3CCOCC3)cc2)ncc1Cl.Cl [GSK1576028],97.6%,82%,86%,6%,0%,92.9%,99.1%,97.5%,61%,85%
COC(=O)Nc1nc2ccc(Oc3ccc(NC(=O)Nc4cc(C(F)(F)F)ccc4F)cc3)cc2n1C.Cl [GW692089],0%,0%,19%,0%,0%,14%,0%,0%,3%,0%
Cc1ccc(C)c(NC(=O)NC2CCN(c3ccnc(Nc4ccc(F)cc4)n3)C2)c1 (stereo not drawn) [GSK1379720],0%,0%,0%,11%,6%,38%,0%,0%,0%,0%
COc1cc(Nc2nccc(-c3c(-c4cccc(NC(=O)c5c(F)cccc5F)c4)nn4ccccc34)n2)cc(OC)c1OC [GSK323521],28%,56%,17%,0%,0%,6%,92.1%,39%,33%,33%
Cl.NC(=O)c1cccc(Nc2nccc(Nc3ccc(Oc4c(Cl)cccc4Cl)c(Cl)c3)n2)c1 [GW659009],0%,0%,0%,0%,0%,3%,75%,11%,0%,0%
Cl.c1ccc(-c2ccc3c(Nc4ccc5[nH]ncc5c4)ccnc3c2)nc1 [GW440137],0%,27%,11%,9%,0%,43%,0%,28%,0%,3%
CN1CCN(CCCNc2nccc(-c3c(-c4ccc(F)cc4)nn4cc(C(F)(F)F)ccc34)n2)CC1 [GW621581],0%,22%,0%,0%,0%,8%,11%,0%,19%,0%
Cc1ccc(C(=O)N2CC[C@@H](O)C2)cc1-n1c(C)cc(OCc2ccc(F)cc2F)c(Br)c1=O,0%,5%,0%,0%,0%,3%,0%,5%,5%,0%
CCn1c(-c2nonc2N)nc2c(C#CC(C)(C)O)nc(OC[C@H](N)c3ccccc3)cc21 [GSK943949],0%,23%,5%,0%,5%,1%,0%,58%,9%,7%
Cl.c1ccc(-c2ccc3c(Nc4ccc5[nH]ccc5c4)ccnc3c2)nc1 [GW440138],0%,0%,0%,6%,0%,35%,0%,0%,9%,0%
O=C(NC1CCN(c2ccnc(Nc3ccc(F)cc3)n2)C1)c1cc2ccccc2s1 (stereo not drawn) [GSK1379716],0%,0%,29%,10%,5%,34%,9%,0%,0%,0%
